A short description of the assay: cell-free HIV fusion peptide-binding blockers – biochemical, uHTS, fluorescence dequenching, primary screen (AID 1986). The conditions noted are these: 30 min, stronger effect = higher value.
The mark [1] stands for this setting: measured here: repeat confirmation average inhibition, at 18.6 µM.

Among all 290,000 compounds or so, about 890 (0.31%) were called active. Cut-off read from the data, not from the text of the source: active = inhibition mostly above about 52% (no sharp cut-off); inactive = mostly below about 76%. For the sample, actives were picked, then their nearest neighbours and some compounds at random.

The term inhibition denotes the relative decrease from the control value, in per cent.

Turning to `O=C(O)CCn1c(=O)n(CCC(=O)O)c(=O)n(CCC(=O)O)c1=O`, the inhibition (at 20 µM) was 0.1% (inactive).
The same measure, in the same setting: under `O=C(N/N=C/c1sc2ccccc2c1O)c1cccc2ccccc12` stands 34.1% (inactive); under `COC(=O)c1cc(C(=O)c2ccccc2)n2c(=O)/c(=C\N(C)C)sc12`, 2.2% (inactive); under `C[n+]1ccc(/C=C/c2c[nH]c3ccccc23)cc1`, 82.6% (active).
Consider `O=C(NC(=S)NC1CCSC1=O)c1ccc([N+](=O)[O-])cc1` (stereo not drawn), for which the inhibition (at 20 µM) was -1.4% (inactive).
Same read-out and setting: the value for `O=C1/C(=C/c2ccncc2)SC(=S)N1N1CCOCC1` was -1.3% (inactive); that for `COc1ccc(/C=N/N=C2/NC(=O)C(CC(=O)O)S2)cc1OCc1ccc(Cl)cc1` (stereo not drawn) was 44% (inactive).
Same read-out and setting: under `COc1ccc(NC(=S)NC(NC(=O)CCl)C(Cl)(Cl)Cl)c([N+](=O)[O-])c1` (stereo not drawn) stands 7.2% (inactive); under `COc1ccc(OC)c(C2Nc3c(Cl)ccc(C(=O)O)c3C3C=CCC32)c1` (stereo not drawn), 38.2% (inactive); under `Cc1cccc(Oc2cc([N+](=O)[O-])cc3c2C(=O)Nc2ccccc2O3)c1`, 46.8% (inactive).
Take `Oc1ccc(N=C/C=C/c2cccc(Br)c2)cc1-c1nc2ccccc2s1`: the inhibition runs as follows: (at 20 µM) 61.8% (inactive); under setting [1], 5.5%.
Regarding `CC(C)(C)OC(=O)CN1C(=O)S/C(=C\c2ccc(-c3cccc(C(=O)O)c3)o2)C1=O`, the inhibition runs as follows: (at 20 µM) 51.8% (inactive); under setting [1], 40.6%.
On to `Fc1ccc(OCCCCCCN2CCCC2)cc1`, for which the inhibition (at 20 µM) was 0.7% (inactive).
The same measure, in the same setting: the value for `O=C(O)C(c1ccccc1)N1C(=O)/C(=C\c2ccc(-c3ccc(Br)cc3)o2)SC1=S` (stereo not drawn) was 143% (inactive); that for `O=S(=O)(Cc1ccccc1)NCC1CCCO1` (stereo not drawn) was -2.7% (inactive).
On the same count and under the same terms, under `CC(=O)Nc1cccc(NC(=O)c2ccc([N+](=O)[O-])cc2Cl)c1` stands 3.5% (inactive); under `Cc1nn(-c2ccccc2)c(Cl)c1/C=N/Nc1ccc(S(=O)(=O)Nc2ccccc2C(=O)O)cc1[N+](=O)[O-]`, 73% (active).
Still for that read-out and setting: the value for `Cc1ccc(NS(=O)(=O)c2cc(C(=O)N3CCN(C)CC3)ccc2C)cc1` was -0.2% (inactive).
As to `O=C(c1nc2ccccn2c1CNCC1OCCc2ccccc21)N1CCOCC1` (stereo not drawn), for the setting “at 20 µM”, the inhibition is -0.8% (inactive).
Still for that read-out and setting: under `Cc1ccccc1N=Cc1cccc(O)c1O` stands 64.9% (active).
Turning to `Cc1cc(NC(=S)N(Cc2ccc(Br)cc2)Cc2ccc(C(=O)O)cc2)ccc1Cl`, the inhibition (at 20 µM) was 59.2% (active).
Consider `CCCCCCNc1cc2n(c(=O)n1)CCc1cc(OC)c(OC)cc1-2`, for which, for the setting “at 20 µM”, the inhibition is -3.2% (inactive).
On the same count and under the same terms, under `COc1ccc([C@@H]2[C@H]3CN(C(C)=O)CC=C3C(C#N)=C(N)C2(C#N)C#N)c2ccccc12` stands -3.1% (inactive); under `CN1CC=C2C(C#N)=C(N)C(C#N)(C#N)[C@H](c3ccoc3)[C@H]2C1`, 0.3% (inactive); under `CC(=O)N1CC=C2C(C#N)=C(N)C(C#N)(C#N)[C@H](c3ccoc3)[C@H]2C1`, 29% (inactive).
As for `Cn1cccc1/C=C1\SC(=S)N(NC(=O)c2ccccc2O)C1=O`, the inhibition by setting is: (at 20 µM) 66.2% (inactive); under setting [1], 25.2%.
For `O=C1NC(=S)N(C(=O)c2ccc(F)cc2)/C1=C/c1ccccc1` the same measures were 79% (inactive) and 19.2%.
For `COc1cc(/C=C2\SC(=Nc3ccc(F)cc3)N(c3ccc(F)cc3)C2=O)ccc1OCC(=O)O`, under “at 20 µM”, the inhibition is 35.3% (inactive).
On to `CCN(CC)c1ccc(/C=C2/SC(=O)N(C(C)C)C2=O)o1`, for which the inhibition (at 20 µM) was 2.5% (inactive).
The same measure, in the same setting: under `CC(C)C[C@@H](COc1ccccc1)N1CCN(C)CCC1=O` stands 1.1% (inactive); under `Nc1c(-c2cccc(Cl)c2)cnn1-c1ccccc1`, -1.8% (inactive).
Take `NC(=O)c1c(NC(=O)C2COc3ccccc3O2)sc2c1CCN(Cc1ccccc1)C2` (stereo not drawn): the inhibition is 103% (active) (at 20 µM) and 54% under setting [1].
In the case of `CC(C)(C)C(=O)/C=c1\s/c(=C\c2ccc(-c3ccc([N+](=O)[O-])cc3)o2)c(=O)n1CC(=O)NC(N)=O`, the inhibition (at 20 µM) was 76.8% (active).
The same measure, in the same setting: the value for `N#Cc1c(N)oc(-c2ccco2)c1-c1ccco1` was 2.6% (inactive); that for `COc1ccc(Cl)cc1N=Cc1c(O)c2ccccc2oc1=O` was 0.2% (inactive); that for `CN(C)c1nc(N)c([N+](=O)[O-])c(NCc2ccccc2)n1` was -1.3% (inactive).
Still for that read-out and setting: under `O=C(COc1ccc(F)cc1)N(Cc1cccs1)C1CCS(=O)(=O)C1` (stereo not drawn) stands 3.2% (inactive).
In the case of `COC(=O)Cc1cccc2c(=O)c3ccccc3oc12`, the inhibition (at 20 µM) was -2% (inactive).
Same read-out and setting: under `COc1cc(/C=C(\C#N)C(=O)c2c[nH]c3ccccc23)cc(OC)c1O` stands 62.6% (active); under `COc1ccc(/C=C2\N=C(C)OC2=O)cc1OC`, 0.7% (inactive).
Still for that read-out and setting: the value for `CC(C)(C)C(=O)Nc1ccc(C(=O)Nc2cccc(Oc3ccc(C(=O)O)c(C(=O)O)c3)c2)cc1` was 37.8% (inactive); that for `CCN(CC)c1ccc(/C=C(\C#N)c2ccccn2)cc1` was 19.5% (inactive).
The same measure, in the same setting: the value for `Cc1ccc(S(=O)(=O)Nc2nc3ccccc3nc2Nc2cccc(S(=O)(=O)N3CCCC3)c2)cc1` was 72.4% (active).
Regarding `Cc1cccc(Cn2c(=O)c3c(nc4n3CCN4Cc3ccco3)n(C)c2=O)c1`, the inhibition (at 20 µM) is -3% (inactive).
Regarding `O=C(O)CCCN1C(=O)/C(=C\C(Cl)=C\c2ccccc2)SC1=S`, the inhibition (at 20 µM) is 40.3% (inactive).
Same read-out and setting: the value for `N#C/C(=C/c1ccc(N2CCCCC2)o1)C(=O)Nc1ccc(Cl)cc1` was 44.8% (inactive).
In the case of `NC(=O)c1nsc(C(=O)N(c2cccc(F)c2)C(C(=O)NC2CCCC2)c2ccc(O)cc2)c1N` (stereo not drawn), the inhibition (at 20 µM) is -1.3% (inactive).
`CN(C)/C=C/C(=O)c1ccc(S(=O)(=O)c2ccccc2)cc1`: the inhibition (at 20 µM) is 2.7% (inactive).
